USP17 block: human USP17-like deubiquitinase inhibition; A8MUK1; purified USP17, Ub-rhodamine cleavage fluorescence, 3 h; inhibition, % at 50 µM; 6.5% of 47,000 active
Target sequence (A8MUK1 whole entry, looked up): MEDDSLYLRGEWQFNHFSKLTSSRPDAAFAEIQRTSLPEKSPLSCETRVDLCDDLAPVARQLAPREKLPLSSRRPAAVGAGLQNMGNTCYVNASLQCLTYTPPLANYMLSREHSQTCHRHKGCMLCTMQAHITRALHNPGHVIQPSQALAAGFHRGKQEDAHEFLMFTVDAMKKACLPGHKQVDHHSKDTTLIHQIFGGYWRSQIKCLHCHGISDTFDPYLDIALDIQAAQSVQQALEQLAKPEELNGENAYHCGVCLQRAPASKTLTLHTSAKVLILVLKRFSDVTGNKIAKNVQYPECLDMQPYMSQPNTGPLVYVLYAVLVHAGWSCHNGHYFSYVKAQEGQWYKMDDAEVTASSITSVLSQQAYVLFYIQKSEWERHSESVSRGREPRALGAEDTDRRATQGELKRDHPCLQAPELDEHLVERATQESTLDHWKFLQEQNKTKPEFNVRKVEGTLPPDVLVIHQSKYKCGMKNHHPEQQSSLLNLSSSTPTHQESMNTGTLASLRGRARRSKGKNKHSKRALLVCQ
USP30 inh: inhibitors of human USP30 deubiquitinase; Q70CQ3; 5.3% of 47,000 active; purified USP30, Ub-rhodamine cleavage fluorescence; inhibition, % at 25 µM
OTUD3 inh: blocks human OTUD3 ubiquitin-rhodamine cleavage; purified OTUD3, Ub-rhodamine fluorescence, 2 h; inhibition, % at 25 µM; 0.7% of 47,000 active
USP28 inh: human USP28 deubiquitinase inhibition; Q96RU2; purified USP28, Ub-rhodamine cleavage fluorescence, 30 min; inhibition, % at 25 µM; 3% of 47,000 active
Large screens that a line does not name were inactive. Shown are actives, neighbours in structure and some others; about 11% of the full set was active somewhere. Cut-off read from the data, not from the text of the source: active = inhibition above about 30%; inactive = the rest.

COc1ccc(NC(=O)c2nnn(-c3ccc(F)cc3)c2C)cc1	USP17 block 48
Cc1cc(=O)oc2cc(OCC(=O)NCc3ccncc3)ccc12	none
Cc1ccc(C(=O)NC(C)c2nc3ccccc3n2CC(=O)N2CCc3ccccc32)cc1 (stereo not drawn)	USP17 block 76.4, USP30 inh 63.4
Cc1nc2ccccc2c(=O)n1Cc1ccc(-c2ccccc2)cc1	USP17 block 51
Cc1sc(-c2cccnc2)nc1OC(=O)c1ccc(S(C)(=O)=O)cc1Cl	none
Cc1ccc(CNC(=O)[C@H](C)N2C(=O)N3CCc4c([nH]c5ccccc45)[C@@]3(C)C2=O)cc1	none
COc1ccc(CC(=O)NCc2ccc3[nH]c(C)cc3c2)cc1	USP17 block 56.3
O=c1c(-c2ccc(O)cc2)coc2cc(O)cc(O)c12	none
COc1cc2c(c3oc(=O)c4c(c13)CCC4)CCC(C)(C)O2	none
Cc1ccc(-n2c(C)cc(/C=C3/C(=N)N4C(c5ccccc5)=CSC4=NC3=O)c2C)cc1C	none
CCN1CCN(c2nc(Nc3ccc(C)c(Cl)c3)c3nccnc3n2)CC1	none (no result: USP17 block)
CC(=O)c1ccc(Nc2c(C(=O)N3CCCCC3)cnc3nc(C)ccc23)cc1	none
O=C(Nc1ccc(F)cc1F)NC1CCN(c2ccccc2)C1=O (stereo not drawn)	USP17 block 73, USP28 inh 45
CCOc1ccc(N(Cc2cc3ccccc3[nH]c2=O)C(C)=O)cc1	none
Cc1ccc2cc3c(nc2n1)CCN(Cc1ccc(F)cc1)C3	none
COc1cccc(/C=C2\C(=O)N(c3cccc(C)c3)C(=O)c3ccccc32)c1	USP17 block 43
O=C(CCSc1ccc(Cl)cc1)c1cccs1	USP17 block 84
CC12c3ccc4c(c3C(=O)c3occ(c31)C(=O)CC2O)CCC4=O (stereo not drawn)	USP28 inh 54
CCCC1Oc2ccccc2C(=O)N(CC(=O)c2ccccc2)C1=O (stereo not drawn)	none
COc1cc2c(cc1OC)-c1cc(NCc3cc(OC)c(OC)c(OC)c3)nc(=O)n1CC2	OTUD3 inh 41 (no result: USP17 block)
CSc1ccc(NCc2cc3cc4c(cc3[nH]c2=O)CCC4)cc1	none
N#Cc1ccc(F)c(CN2CCCC2c2noc(C3CC3)n2)c1 (stereo not drawn)	none
O=C(CCCCCn1c(=O)[nH]c2ccccc2c1=O)N1CCN(c2ccccc2)CC1	none
C=CCNc1ncnc2c1sc1nc(C(C)C)c3c(c12)CC(C)(C)OC3	none (no result: USP30 inh, USP28 inh)
Cn1c(=O)n(CCN2CCOCC2)c(=O)c2c1nc1n2CCN1c1cccc(Cl)c1	none
O=C(Nc1nc2c(s1)CN(C(=O)c1ccco1)CC2)C1CCCO1 (stereo not drawn)	none
Cc1cc2nc(/C=C/c3ccccc3)n(Cc3cccc(F)c3)c2cc1C	USP28 inh 50.9
Cc1noc(C)c1C(=O)N1CCCCC1c1ccn2nccc2n1 (stereo not drawn)	none
Cc1cnnn1-c1ccc(C(=O)Nc2cc(Cl)ccc2Cl)cc1	USP17 block 68
CC(C)c1nc(C(N)=O)c2[nH]c(=O)n(-c3ccc(Cl)cc3)c2n1	none
O=C(c1c(F)cccc1F)N1CCN(C(=O)c2cnn3ccccc23)CC1	USP30 inh 31
CC(C)(c1ccccc1)c1nnc(-c2cnc3onc(C4CC4)c3c2)o1	none
CCN[C@H]1C[C@@H](c2ccccc2)OC2(CCN(Cc3cn(C)nc3C)CC2)C1	USP17 block 31.4
COc1ccccc1CNC(=O)CCCCn1c(=O)c2ccccc2n(Cc2ccc(C)cc2)c1=O	USP17 block 38
N#Cc1ccc(C(=O)NCCn2c(-c3ccccc3)nc3cccnc32)cc1	none
COc1cc(OC)cc(C(=O)Nc2ccc3oc(-c4ccc5ccccc5c4)nc3c2)c1	USP17 block 33.1
O=C(CCc1nnc2n(Cc3ccccc3)c(=O)c3ccccc3n12)NCc1ccccn1	none
Clc1ccc(Cn2c(C3CCCO3)nc3ccccc32)cc1 (stereo not drawn)	none (no result: USP17 block)
COc1cc(-c2nc3ncccn3c2NC2CCCCCC2)cc(OC)c1OC	none
O=C(Nc1sc2c(c1-c1nc3ccccc3[nH]1)CCCC2)C1CC(=O)N(Cc2ccccc2)C1 (stereo not drawn)	USP17 block 38
O=C(c1ccc2c(=O)n3c(nc2c1)CCCC3)N1CCC2(CC1)OCCO2	USP30 inh 31
Cc1cc(=O)n(CC(=O)NCc2ccc(F)cc2)c(-c2ccccc2)n1	USP30 inh 39
Cc1ccc(NC(=O)c2ccc(Nc3nnc(C)c4ccccc34)cc2)cc1	USP17 block 52, USP28 inh 75
CC(C)=CCOc1ccc(C[C@H]2NC(=O)[C@@H](C)NC(=O)[C@@H](Cc3ccc(O)cc3)NC(=O)CNC(=O)[C@H](C)NC(=O)[C@H](Cc3ccccc3)OC2=O)cc1	none
Cc1cccc2c(=O)n(C)c(CCC(=O)NCc3cc(F)ccc3F)nc12	USP17 block 38, USP30 inh 45
